# Bioassay records (PubChem BioAssay)
# Shown are actives, neighbours in structure and some others; about 2.8% of the full set was active somewhere.
# HepG2 tox: qHTS for Inhibitors of TGF-b: Cytotox Counterscreen; HepG2 CAGA-GFP viability, ATP luminescence, 18 h; Potency, µM (highest dose often 46.1 µM), without a hit: at the highest dose activity change, negative = cytotoxicity, hits mostly cytotoxic; actives 0.76% (n = 410,000); further: potency means the concentration at half of the fitted maximal effect
#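 HepG2 CAGA-GFP cells (1000/well, DMEM with 1% FBS) received compound, then TGF-beta at 500 pg/mL final, and were incubated 18 hours at 37 degrees C. Viability was read by CellTiter-Glo luminescence. Media-only wells were set as complete cell-killing and DMSO as no toxicity.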
# ATXN2 expr inh: Primary qHTS for Inhibitors of ATXN expression; HEK-293 ATXN2-luciferase reporter, luminescence, 24 h; Potency, µM (titrated, usually from 57 µM), for inactives: at the highest dose activity change, negative = inhibition, actives largely listed as inhibitors; actives 0.72% (n = 360,000); AID 1745845, 2022; further: potency means the concentration at half of the fitted maximal effect; on the % scale 0 is the no-effect control and ±100 the full control effect; nearly all actives have a fitted effect of over 55% in size
#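 qHTS (up to 57 uM final) was run with 24 h compound exposure of reporter cells at 37 °C. Each well was multiplexed: SteadyGlo luminescence measured ATXN2-luciferase expression after a fluorogenic Gly-Phe-AFC viability readout (25 uM final).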
# CtBP-E1A inh: qHTS Assay for Inhibitors of the CtBP/E1A Interaction. AID 651724, 2012. CtBP / adenovirus E1A interaction (AlphaScreen). AlphaScreen GST-E1A/His-CtBP binding, 1536-well; hits give low values. actives 0.49% (n = 340,000). activity change, % (test concentration not listed); in the data active means activity change below about -65%; inconclusive means mostly about -30% to -63%; further: on the % scale 0 is the no-effect control and ±100 the full control effect
#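 Protein mix (5X: 125 nM each GST-E1A, His-CtBP) was incubated with pinned compound 2 h at 37 deg C in dark, in 50 mM Tris pH 8.0 buffer with 300 mM NaCl. Glutathione donor and nickel acceptor beads followed; AlphaScreen signal read after 1 h.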
# S2 tox: Viability Counterscreen for Primary qHTS for Inhibitors of ATXN expression | S2 cells (HEK-293 line with an ATXN2-luciferase reporter) viability, CellTiter-Fluor protease fluorescence, 24 h | Potency, µM (top dose mostly 56.7 µM), most hits filed as cytotoxic | actives 0.49% (n = 400,000) | AID 651635, 2014; further: potency means the concentration at half of the fitted maximal effect; nearly all actives have a fitted effect of over 40% in size
# Six1-Eya2 inh: qHTS Assay for Inhibitors of the Six1/Eya2 Interaction | actives 0.56% (n = 360,000) | activity change, % (test concentration not listed) | Homeobox protein SIX1 (Homo sapiens) + Protein phosphatase EYA2 (Homo sapiens), … | AlphaScreen GST-Six1/His-Eya2 binding, biochemical; hits give low values; in the data active means activity change below about -65%; inconclusive means mostly about -30% to -63%; further: on the % scale 0 is the no-effect control and ±100 the full control effect
# Target sequence (O00167 whole entry, looked up): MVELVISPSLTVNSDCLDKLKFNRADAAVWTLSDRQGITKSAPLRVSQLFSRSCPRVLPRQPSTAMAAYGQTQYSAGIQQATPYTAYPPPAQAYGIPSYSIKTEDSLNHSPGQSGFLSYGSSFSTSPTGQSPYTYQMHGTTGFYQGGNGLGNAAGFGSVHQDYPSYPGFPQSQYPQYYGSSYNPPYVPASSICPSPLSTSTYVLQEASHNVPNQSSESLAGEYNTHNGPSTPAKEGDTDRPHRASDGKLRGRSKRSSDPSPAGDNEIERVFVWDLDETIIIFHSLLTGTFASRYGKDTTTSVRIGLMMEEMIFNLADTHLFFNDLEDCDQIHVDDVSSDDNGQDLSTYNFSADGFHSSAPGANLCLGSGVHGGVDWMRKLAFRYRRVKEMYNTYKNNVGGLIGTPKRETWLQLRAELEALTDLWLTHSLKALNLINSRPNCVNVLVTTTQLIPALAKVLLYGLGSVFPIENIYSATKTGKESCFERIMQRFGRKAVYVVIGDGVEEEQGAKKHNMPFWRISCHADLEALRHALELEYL
# Target sequence (Q15475 whole entry, looked up): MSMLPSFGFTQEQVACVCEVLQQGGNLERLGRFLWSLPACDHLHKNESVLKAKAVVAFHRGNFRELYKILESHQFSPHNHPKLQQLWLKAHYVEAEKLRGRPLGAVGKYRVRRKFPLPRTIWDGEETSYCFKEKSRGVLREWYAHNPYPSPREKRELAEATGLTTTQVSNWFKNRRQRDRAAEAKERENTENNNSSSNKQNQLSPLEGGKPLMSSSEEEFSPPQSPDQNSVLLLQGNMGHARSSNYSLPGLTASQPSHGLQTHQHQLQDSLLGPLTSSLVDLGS
#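 Compounds are tested against tagged Six1 and Eya2 proteins bridged by glutathione donor and nickel acceptor beads; after a one-hour incubation at 37 °C without light, AlphaScreen emission is recorded.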
# TGFb SMAD3 inh: qHTS for Inhibitors of TGF-b | actives 1.2% (n = 410,000) | Potency, µM (titrated, usually from 46.1 µM), without a hit: at the highest dose activity, negative = inhibition, usual class: inhibitors | AID 588855, 2011 | HepG2 CAGA-GFP TGF-b/SMAD3 reporter, GFP fluorescence, 18 h; TGF-beta stimulated, 500 pg/mL final; further: potency means the concentration at half of the fitted maximal effect; on the % scale 0 is the no-effect control and ±100 the full control effect; nearly all actives have a fitted effect of over 65% in size
#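 Inhibition of TGF-beta-driven CAGA-GFP reporter expression in HEPG2 cells is measured by cellular GFP fluorescence after 18 h stimulation with 500 pg/mL recombinant TGF-beta in 1% FBS medium at 37 degrees C.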
# The depositor's hits bear a star; i = inactive; ? = inconclusive; / = no result given; [ ] = remark or other dose. Unless noted, the call rests on the fitted dose curve; in most records, active means well fitted curve in the direction sought with a large enough effect; inconclusive means small, poorly fitted or top-dose-only effect, or another doubt; inactive means no such curve, though single readings can be large; an effect the other way counts as inactive or inconclusive.
SMILES,HepG2 tox,ATXN2 expr inh,CtBP-E1A inh,S2 tox,Six1-Eya2 inh,TGFb SMAD3 inh
CCCc1nn2c(=O)cc(COC(=O)C3CCCCC3)nc2s1,3%,5%,/,i,/,-6%
Oc1ccc(C[C@@H]2CNCCN2CCc2cc(C(F)(F)F)cc(C(F)(F)F)c2)cc1,-93%,20µM*,/,?,4,?
Cc1ncc(-c2ccc(F)cc2)c(C2CCCN(Cc3cccc(O)c3)C2)n1 (stereo not drawn),/,/,/,i,/,/
CCOc1ccccc1-n1c(SCC(N)=O)nnc1-c1ccc(O)cc1,4%,0%,-90*,i,-90*,13%
Cc1ccc(-n2ncc(C(=O)NCCN3CCCC3)c2C2CCN(C(=O)OC(C)(C)C)CC2)cc1,-45%,/,/,/,/,0%
O=C(O)CNC(=O)C1CCCN1C(=O)CNC(=O)OCc1ccccc1 (stereo not drawn),4%,2%,11,i,26,15%
Cc1ccc(OCC(=O)c2cc(C)c(C)cc2C)c([N+](=O)[O-])n1,-32%,1%,-1,i,-4,11µM*
O=C(CCc1ccccc1)NC(NC(=S)Nc1ccc(Cl)cc1)C(Cl)(Cl)Cl (stereo not drawn),-95%,32µM*,1,/,22,-3%
O=C1C(Cl)=C(NC(=O)c2ccccc2)C(=O)C(Cl)=C1NC(=O)c1ccccc1,-31%,?,-11,?,-73*,11µM*
CC1CC(C)CN(CCCNS(=O)(=O)c2cc(Br)cc3c2N(C(=O)C2CC2)CC3)C1 (stereo not drawn),4µM*,-16%,-17,i,-7,11%
Cn1cc(/C=C2\SC(=S)N(NC(=O)c3ccccc3Cl)C2=O)c2ccccc21,-26%,-7%,-6,?,-13,?
O=C(NN=Cc1ccc(O)c(O)c1)c1ccccc1,-1%,23%,-4,?,-13,-2%
CCCC(=O)OCCNc1cc(Sc2nc3ccccc3[nH]2)c2nonc2c1[N+](=O)[O-],6.3µM*,?,-10,?,?,?
N#C/C(=N/Nc1ccc([N+](=O)[O-])cc1)C(=N)N1CCCCC1,-9%,89%[11.3 µM],?,i,-23,-20%
Cn1c2c(c(=O)n(C)c1=O)C(C(F)(F)F)(C(F)(F)F)N=C(c1ccc(Cl)cc1)N2,-24%,?,-17,?,2,1.8µM*
CC(C)C1C(=O)Nc2ccc(S(=O)(=O)NCc3ccc(Cl)cc3)cc21 (stereo not drawn),-29%,-38%,/,i,/,-9%
Cc1ccc2c(c1)CN(CCC(=O)NCc1cc(C)n(C)n1)CC(C)O2 (stereo not drawn),/,/,/,i,/,/
CN1CCN(C2Cc3cc(F)ccc3Sc3ccc(Cl)cc32)CC1 (stereo not drawn),-105%,/,/,?,-2,32µM*
COc1ccc(/C=N/NC(=O)c2ccc3nc[nH]c3c2)c(OC)c1,3%,/,/,i,3,0%
CN(C)c1ccc(C=NC(CO)C(O)c2ccc([N+](=O)[O-])cc2)cc1 (stereo not drawn),-32%,-4%,-2,i,6,26%
CC(=O)N1CCc2c(sc(NC(=O)Cc3ccc(F)cc3)c2C(N)=O)C1,11µM*,/,/,i,11,4%
Cn1c(=O)oc2cc(S(=O)(=O)CCC(=O)N3CCN(c4cccc(Cl)c4)CC3)ccc21,20%,12%,/,i,/,10%
CCOc1ccccc1NC(=O)CSc1ncc(S(=O)(=O)c2ccc(C)c(C)c2)c(N)n1,-21%,2%,/,i,/,8.9µM*
Cc1ccc(OCC(=O)Nc2nnc(SCc3cc(=O)c4ccccc4[nH]3)s2)cc1C,5%,5%,/,i,/,-4%
COc1ccc(N2CC(NC(=O)c3ccc(S(=O)(=O)N4CCOCC4)cc3)CC2=O)cc1 (stereo not drawn),-11%,/,/,/,/,-1%
SMILES,HepG2 tox,ATXN2 expr inh,CtBP-E1A inh,S2 tox,Six1-Eya2 inh,TGFb SMAD3 inh
CC(=O)c1c(C)oc2c1C(=O)c1ccccc1C2=O,-92%,?,0,?,8,7.9µM*
CC(C)N(C(=O)[C@H]1C[C@H](CC(=O)NCc2cccc(C(F)(F)F)c2)C(=O)N2CCc3c([nH]c4cc(CCC(=O)N(C)C)ccc34)[C@]12C)C(C)C,-22%,?,-4,16µM*,-3,?
CCc1ccc2c(c1)c(=O)c(S(=O)(=O)c1ccccc1)cn2CC(=O)Nc1ccc(OC)cc1,0%,6%,/,i,/,3%
CC(=O)Nc1cccc(NC(=O)CSc2nn3c(=O)c(C)nnc3s2)c1,22%,-1%,-88*,i,-73*,20%
Cc1ccccc1C1=NC(C(F)(F)F)(C(F)(F)F)c2c(n(C)c(=O)n(C)c2=O)N1,-18%,-10%,-1,i,3,-13%
COc1ccc(C(CNC(=O)c2ccc(-c3ccccc3Cl)o2)N2CCCC2)cc1 (stereo not drawn),11µM*,/,-3,/,-22,?
S=C(NCCCc1cnc[nH]1)NCCCN(Cc1ccc(Cl)cc1)c1ncc(Br)cn1,-91%,/,/,/,/,18µM*
CCCCc1ccc(NC(=S)NCc2cccc(OC)c2)cc1,-17%,-17%,0,i,-5,?
C[C@@H]1CN([C@H](C)CO)S(=O)(=O)c2ccc(C#Cc3ccccc3)cc2O[C@@H]1CN(C)C(=O)CN(C)C,-51%,-22%,-7,?,-12,?
O=C(Cn1sc2ccccc2c1=O)Nc1ccc(Cl)cc1,-57%,-20%,-6,?,-8,11µM*
CC(C)n1c(C=C[C@H](O)C[C@H](O)CC(=O)O)c(-c2ccc(F)cc2)c2ccccc21,/,28%,/,/,/,/
CCOC(=O)[C@]12CCCC=C1N(Cc1cccc3ccccc13)C(=O)[C@H](CC(=O)NCc1cccc3ccccc13)C2,/,5%,3,i,-11,/
O=C(CSc1ncc2c(n1)-c1ccccc1N(Cc1ccccc1)S2(=O)=O)Nc1ccccc1,-2%,9%,/,i,/,5%
O=C(NCc1ccccc1)c1nc(-c2ccc(Cl)cc2)n2c1CCCCC2,-5%,-29%,/,?,/,11µM*
CSc1ccc(/C=N\Nc2nncn2N)cc1,-144%,/,/,?,0,?
COc1cccc(-c2cnc3c(NC=O)cc(-c4ccoc4)cn23)c1,-1%,-9%,-16,?,-20,?
